What all share (experiment): NCI-60 one-dose screen, 48 h (100 = growth as untreated, 0 = no growth, -100 = all killed)
One assay deals with NCI-H23 lung. As to conditions: 10 µM unless noted.
For a further assay, the system named is NCI-H226 lung. As to conditions: 10 µM unless noted.
The test system of another assay is NCI-H322M lung. To be noted: 10 µM unless noted.
The next assay deals with HOP-62 NSCLC. As to conditions: 10 µM unless noted.
Another assay deals with HOP-92 NSCLC. To be noted: 10 µM unless noted.
For the next assay, the system named is A549/ATCC NSCLC. As to conditions: 10 µM unless noted.
The subject of a further assay is 786-0 renal. As to conditions: 10 µM unless noted.
In the next assay the test system is COLO 205 colon. To be noted: 10 µM unless noted.
For another assay, the system named is NCI-H460 lung. As to conditions: 10 µM unless noted.
The next assay has as its system NCI-H522 lung. As to conditions: 10 µM.

This note sets out measurements from PubChem BioAssay (NCI).

Each structure is given as a SMILES string. Compounds without any hit were thinned out: in the full panel of roughly 83,000, 20% have a hit.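 Treatment: one concentration, 48 hours, 96-well format. Scoring: percent growth, with anything below 10 considered active.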 A number with no mark means an inactive call. Activity calls are given as the source filed them.

`C(=C1c2ccccc2-c2ccccc21)c1ccccn1`: the growth in the assay on NCI-H23 lung was 79.9%; in the assay on NCI-H226 lung it was 99.6%; in the assay on NCI-H322M lung it was 89.1%; with HOP-62 NSCLC, 71.7%; in the assay with HOP-92 NSCLC, 73.4%; in the assay with A549/ATCC NSCLC it was 63.7%. For the same molecule, the values for the growth in the assay on 786-0 renal and with COLO 205 colon were 87.2% and 84.9%, respectively.

With `O=C(CC(C(=O)c1ccccc1)N1CCN(Cc2ccccc2)CC1)c1ccccc1` (stereo not drawn), the growth in the assay on NCI-H23 lung was 84%; in the assay with NCI-H226 lung, 104%; in the assay with NCI-H322M lung, 112%; in the assay with NCI-H460 lung, 104%; in the assay on HOP-92 NSCLC, 80.7%; with A549/ATCC NSCLC it was 98%. Moreover, the growth in the assay with 786-0 renal was 95.8%; in the assay with COLO 205 colon, 70.3%.

With `COc1cc(/C=C/C(=O)C(C(=O)/C=C/c2ccc(OC(=O)CCNc3nnc(C)s3)c(OC)c2)C(=O)CCNc2nnc(C)s2)ccc1OC(=O)CCNc1nnc(C)s1`, the growth with NCI-H23 lung is 11.9%; with NCI-H226 lung it was 24.5%; in the assay with NCI-H322M lung, 42.1%; in the assay with NCI-H460 lung, -29% (active); in the assay with HOP-92 NSCLC, -16.4% (active); with A549/ATCC NSCLC, 34.3%. The growth in the assay with 786-0 renal is -38% (active); in the assay with COLO 205 colon it was -26.3% (active).

`CCSc1nc(Nc2ccc(S(=O)(=O)Nc3ccon3)cc2)c(C#N)c(-c2cccc(Br)c2)n1`: the growth is 101% in the assay on NCI-H23 lung; 77.2% with NCI-H226 lung; 74.3% with NCI-H322M lung; 93.9% in the assay with HOP-62 NSCLC; 90.2% with HOP-92 NSCLC; 94.8% in the assay on 786-0 renal. Further, in the assay on COLO 205 colon, the growth is 117%.

On to `O=C(/C=C(\Nc1ccccc1)c1ccccc1)c1cn(-c2ccc([N+](=O)[O-])cc2)nn1`, for which the growth in the assay with NCI-H23 lung is 91.4%; in the assay with NCI-H226 lung, 95.3%; in the assay with NCI-H322M lung, 82.8%; with HOP-62 NSCLC, 101%; with HOP-92 NSCLC, 95%; in the assay on 786-0 renal it was 92.1%. In the assay on COLO 205 colon, the growth is 97.2%.

Regarding `Cc1[nH]cnc1/C=C1\SC(N2CCCCC2)=NC1=O`, the growth with NCI-H23 lung is 101%; in the assay on NCI-H226 lung, 96.2%; in the assay on NCI-H322M lung, 123%; with NCI-H460 lung it was 109%; in the assay on HOP-92 NSCLC, 100%; with A549/ATCC NSCLC it was 96.8%. Moreover, the figures for the growth in the assay with 786-0 renal and in the assay on COLO 205 colon were 94.7% and 114%, respectively.

In the case of `O=C(CSc1nnc(-c2cc(-c3ccccc3)nc3ccccc23)o1)c1ccc(Br)cc1`, the growth with NCI-H23 lung is 106%; in the assay on NCI-H226 lung it was 104%; with NCI-H322M lung it was 103%; in the assay with NCI-H460 lung, 106%; in the assay on HOP-92 NSCLC it was 114%; with A549/ATCC NSCLC, 105%. In addition, the results for the growth in the assay with 786-0 renal and with COLO 205 colon were 104% and 119%, respectively.

With `c1ccc2nc(Cn3c[n+](Cc4ccc5ccccc5n4)c4ccccc43)ccc2c1`, the growth in the assay on NCI-H23 lung is 32%; with NCI-H226 lung, 37.1%; in the assay with NCI-H322M lung, 78.1%; with NCI-H460 lung it was 32.4%; in the assay with HOP-92 NSCLC, -8.16% (active); in the assay with A549/ATCC NSCLC, 54%. Further, the growth was 66.7% with 786-0 renal and 6.96% (active) in the assay with COLO 205 colon.

Turning to `Cc1ccc(C(NC(=O)c2ccccc2)c2ccc3cccnc3c2O)cc1` (stereo not drawn), the growth is 23.5% with NCI-H23 lung; -6.24% (active) in the assay with NCI-H226 lung; 25.3% with NCI-H322M lung; 4.02% (active) with NCI-H460 lung; 24.8% in the assay with HOP-92 NSCLC; -5.42% (active) in the assay with NCI-H522 lung. For the same molecule, the results for the growth in the assay with 786-0 renal and in the assay with COLO 205 colon were -14.5% (active) and 29.3%, respectively.

For the molecule `CC(=O)c1ccccc1NC(=O)C(C)(c1ccccc1)c1ccccc1`, the growth with NCI-H23 lung is 82.7%; in the assay on NCI-H226 lung it was 91%; in the assay on NCI-H322M lung, 89.3%; in the assay with NCI-H460 lung, 106%; with HOP-92 NSCLC it was 86.4%; with 786-0 renal, 92.5%. In the assay with COLO 205 colon, the growth is 114%.

As to `Cc1[nH]c(=O)[nH]c(=O)c1CCSSCCc1c(C)[nH]c(=O)[nH]c1=O`, the growth in the assay with NCI-H23 lung was 107%; with NCI-H226 lung it was 102%; with NCI-H322M lung it was 89.9%; in the assay on HOP-62 NSCLC, 97.2%; in the assay with A549/ATCC NSCLC, 103%; with 786-0 renal it was 103%. Also, the growth in the assay on COLO 205 colon was 107%.

For the molecule `COc1ccc(-c2nc3sc4c(c3c(=O)[nH]2)CCCCCC4)cc1`, the growth is 80.7% with NCI-H23 lung; 86.5% in the assay on NCI-H226 lung; 74.4% with NCI-H322M lung; 36.2% with HOP-62 NSCLC; 50.3% in the assay on A549/ATCC NSCLC; 80.1% in the assay with 786-0 renal. Further, the growth in the assay on COLO 205 colon is 35.4%.

In the case of `Nc1ccn(C2O[C@H](CO)[C@@H](O)[C@@H]2O)c(=O)n1` (stereo partly drawn), the growth with NCI-H23 lung was 28.2%; in the assay with NCI-H226 lung, 34.3%; with NCI-H322M lung, 62.6%; with NCI-H460 lung it was 6.43% (active); in the assay on HOP-92 NSCLC, 53.8%; in the assay on NCI-H522 lung, 68.1%. The growth in the assay with 786-0 renal was 10.2%; with COLO 205 colon it was 57.3%.

In the case of `CN(C)CCCN=c1cc2c(=O)n(CCCN(C)C)c(=O)c3c(NCCCN(C)C)cc4c(O)n(CCCN(C)C)c(=O)c1c4c3-2`, the growth in the assay on NCI-H23 lung was 21.1%; in the assay on NCI-H226 lung, -33.2% (active); in the assay on NCI-H322M lung, -26.9% (active); with HOP-62 NSCLC, -11.4% (active); in the assay on HOP-92 NSCLC it was -0.168% (active); in the assay with A549/ATCC NSCLC, -30.8% (active). In addition, the values for the growth with 786-0 renal and in the assay with COLO 205 colon were -47.5% (active) and -56.6% (active), respectively.

As for `NC(=O)NC1(C(=O)O)CCCC1`, the growth with NCI-H23 lung was 105%; with NCI-H226 lung, 111%; in the assay on NCI-H322M lung, 115%; in the assay on NCI-H460 lung, 112%; in the assay with HOP-92 NSCLC it was 121%; in the assay with A549/ATCC NSCLC, 101%. In addition, the growth with 786-0 renal and in the assay on COLO 205 colon was 107% throughout.

As to `CC(=O)Nc1ccc(C(=O)COc2ccc(/C=C3\CCc4ccccc4C3=O)cc2)cc1`, the growth is 108% in the assay on NCI-H23 lung; 94.8% with NCI-H226 lung; 108% in the assay on NCI-H322M lung; 124% in the assay on NCI-H460 lung; 114% in the assay on HOP-92 NSCLC; 92.4% in the assay on NCI-H522 lung. The growth with 786-0 renal was 97%; in the assay on COLO 205 colon, 143%.
